The test concerns Sonic hedgehog protein (Shh). Description: small-molecule binders of Shh protein, primary screen, biochemical, small-molecule microarray, 635/667 nm fluorescence (AID 1151).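 Further: Shh protein binding to compounds spotted on small-molecule microarray slides; score combines spot fluorescence intensity with signal-to-noise across triplicate slides.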 The following applies: small-molecule microarray binding, 635 nm fluorescence; higher = more signal.
On to `O=C1OCC=C[C@H]2OC34C=CCN(c5ccc(Cl)cc5)C(=O)[C@H]3N(CCCCCO)C(=O)[C@@H]4[C@@H]12` (stereo not given in full), for which the composite z-score was -0.695.

`CC(C)(C)OC(=O)CC[C@]1(C(=O)NCCN2CCOCC2)N=C(c2ccc(OCCCO)cc2)O[C@H]1c1ccccc1N=[N+]=[N-]`: the composite z-score was -0.299.

`COC(=O)C1(Cc2ccccc2)C=C2C(=C(c3ccccc3)C(=O)C2C)CN1` (stereo not given) came in with a composite z-score of -0.525.

`COc1cc(CO)cc(I)c1O[C@H]1C=C(C(=O)NCCO)C[C@@H](N(CC2CCCCC2)C(=O)c2ccc(C(F)(F)F)cc2)[C@@H]1O` yielded a composite z-score of 1.23.

Molecule `COc1ccc([Si](C)(C)[C@H]2[C@H](CCn3cc(CCO)nn3)O[C@@]3(C(=O)N(Cc4ccc(N5C(=O)c6cccc7cccc5c67)cc4)c4ccccc43)[C@@H]2C)cc1` came in with a composite z-score of 2.08.

`CC=CC(O)C1C=CC2C(=O)N(C)C(=O)C2N1Nc1ccc([N+](=O)[O-])cc1[N+](=O)[O-]` (stereo not given) had a composite z-score of -0.144.

`COCCCNC(=O)[C@]1(Cc2ccccc2N=[N+]=[N-])N=C(c2ccc(OCCCO)cc2)O[C@@H]1c1ccccc1N=[N+]=[N-]`: the composite z-score was -0.973.

Regarding `[N-]=[N+]=NCc1ccccc1C[C@@]1(C(N)=O)N=C(c2ccc(OCCCO)cc2)O[C@@H]1c1ccccc1CN=[N+]=[N-]`, the composite z-score was -0.302.

For the molecule `O=C1NC(=O)C2C1C=CC(C(O)c1ccc3c(c1)OCO3)N2Nc1ccccn1` (stereo not given), the composite z-score was 0.347.

With `O=C1C[C@]2(c3ccc([N+](=O)[O-])cc3)C(=O)N(Cc3ccccc3)c3cc(CO)ccc3[C@H]2N1CC12CC3CC(CC(C3)C1)C2`, the composite z-score was -0.419.

`COc1cc2c(cc1OC)CN(C(=O)[C@H]1[C@@H]3C(=O)O[C@@H](c4ccccc4)[C@@H](c4ccccc4)N3[C@@H](c3ccc(OCCO)cc3)[C@]13C(=O)Nc1ccc(C#CCCO)cc13)CC2` returned a composite z-score of 1.62.

`CC(C)NC(=O)[C@@]1(C)c2ccccc2C(=O)N(C(C)C)[C@H]1c1ccc(CO)cc1` displayed a composite z-score of 0.133.

With `C=CCC(OC(C)=O)[C@@H]1[C@@H](N(Cc2cc3ccccc3o2)C(=O)Cc2ccc(F)cc2)c2cc(OCCCO)ccc2N1C(=O)c1ccc2ccccc2n1` (stereo not given in full), the composite z-score was 0.0974.

`O=C1O[C@@H](c2ccccc2)[C@@H](c2ccccc2)N2[C@@H](c3ccc(O)cc3)[C@]3(C(=O)Nc4ccc(C#CCCO)cc43)[C@@H](C(=O)Nc3nc4ccccc4s3)[C@H]12`: the composite z-score was 0.756.

In turn, `C=C(CCCC)/C(=C/C[C@@H](OC(C)=O)c1ccc(CO)o1)c1cc(C(=O)OC)ccc1OC` registered a composite z-score of 2.15.

`O=C1OC[C@@H](c2ccccc2)N2CC(/C=C/c3ccccc3)=CC12` (stereo not given in full) registered a composite z-score of -1.05.

Consider `CCOC(=O)[C@H]1C/C=C/C[C@H](C(=O)OCC)C(=O)O[C@H]2[C@@H](OC)O[C@H](CO)[C@@H](OC(=O)CCc3ccccc3)[C@@H]2OC1=O`, for which the composite z-score was -0.0617.

Consider `[N-]=[N+]=Nc1ccccc1C[C@@]1(C(=O)O)N=C(c2ccc(OCCCO)cc2)O[C@@H]1c1ccccc1`, for which the composite z-score is -0.0424.

`CC(C)(C)N1CC=CC23O[C@@H]4C=CCOC(=O)[C@@H]4[C@H]2C(=O)N(CCCO)[C@@H]3C1=O` (stereo not given in full) returned a composite z-score of -0.471.

In turn, `COC1(C)CN(Cc2ccccc2Br)[C@H](/C=C/c2ccccc2)[C@H](Cc2ccccc2)O1` (stereo not given in full) displayed a composite z-score of -0.191.

On to `O=C(N1CCCCC1)[C@@]1(Cc2ccccc2)COC(c2ccc(OCCCO)cc2)=N1`, for which the composite z-score amounted to 0.934.

Turning to `COC(=O)[C@@]1(Cc2ccc(F)cc2)[C@H]2c3cc(C(=O)N4CCCC4)n(CCc4c[nH]c5ccc(OC)cc45)c3C[C@H]2CN1C(=O)c1ccccc1`, the composite z-score is 0.0332.

For `[N-]=[N+]=Nc1ccccc1[C@@H]1OC(c2ccc(OCCCO)cc2)=N[C@]1(CCS(=O)(=O)c1ccccc1)C(=O)NCCN1CCOCC1`, the composite z-score is -0.252.

`CN1C(=O)C2C=CC(C(O)c3c(F)cccc3Cl)N(Nc3ccccc3)C2C1=O` (stereo not given): the composite z-score was -0.206.

Turning to `COC(=O)[C@@]1(Cc2ccccc2)[C@H]2c3cc(C(=O)N4CCCC4)[nH]c3C[C@H]2CN1C(=O)c1ccccc1`, the composite z-score was -0.786.

In turn, `NCCCCCCNC(=O)[C@H]1C[C@H]2C(=O)N[C@@H](Cc3ccccc3)C(=O)N2[C@H]1c1ccc(O)cc1` gave a composite z-score of 1.07.

For `C[N+](C)(C)CCCC[C@@H]1NC(=O)[C@@H]2C[C@H](C(=O)O)[C@H](c3ccc(O)cc3)N2C1=O`, the composite z-score was -0.0334.

`C=C(CCCC)C(=O)CC[C@@H](OC(=O)c1cccnc1)c1ccccc1OCCO` displayed a composite z-score of 1.76.

`O=C1O[C@@H](c2ccccc2)[C@@H](c2ccccc2)N2[C@@H](c3ccccc3OCCO)[C@]3(C(=O)Nc4ccccc43)[C@@H](C(=O)NC[C@H](O)c3ccccc3)[C@H]12` gave a composite z-score of 0.0935.

The molecule `CC(C)(C)OC(=O)CC[C@]1(C(=O)O)N=C(c2ccc(OCCCO)cc2)O[C@H]1c1ccccc1` returned a composite z-score of -0.899.

`C=C(/C=C/CNS(=O)(=O)c1ccc(C)cc1)[C@H](O)[C@H]1CCCN1S(=O)(=O)c1ccccc1[N+](=O)[O-]` yielded a composite z-score of 0.758.

Take `CCOC(=O)C1=CC[C@@H](c2ccccc2C(F)(F)F)N(S(=O)(=O)c2ccc(C)cc2)C1`: the composite z-score amounted to 0.0555.

In the case of `CN(C)CCCN1C(=O)[C@@]2(c3ccc([N+](=O)[O-])cc3)CC(=O)N(CC34CC5CC(CC(C5)C3)C4)[C@@H]2c2ccc(CO)cc21`, the composite z-score stood at 0.0109.

The molecule `CN1C2C=C(CCCO)C(C3C(=O)N(C(N)=O)C(=O)C32)C1c1cccs1` (stereo not given) gave a composite z-score of 0.279.

Turning to `CCOC(=O)C1=CC[C@@H](c2ccc([N+](=O)[O-])cc2)N(S(=O)(=O)c2ccc(C)cc2)[C@H]1c1ccccc1`, the composite z-score turned out to be 1.39.

The values above are taken from PubChem BioAssay.
